# Laboratory results reported in PMC4336329 (PLoS ONE, 2015).
# In all, about 310,000 compounds went through this assay and about 14,000 (4.5%) showed an effect of 50% or more. The effect is printed as a negative number. This is one part of a sample in which strong results are shown more often than they occur.
# Biological target: human ether-à-go-go-related gene (hERG) potassium channel (human, UniProt Q12809)
# Assay: primary screen, population patch clamp on CHO cells stably expressing hERG; higher = less effect of the substance
# 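Also: peak tail current of the secondary pulse compared with the same well before compound.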
# Sequence of human ether-à-go-go-related gene (hERG) potassium channel (Q12809 whole entry, looked up): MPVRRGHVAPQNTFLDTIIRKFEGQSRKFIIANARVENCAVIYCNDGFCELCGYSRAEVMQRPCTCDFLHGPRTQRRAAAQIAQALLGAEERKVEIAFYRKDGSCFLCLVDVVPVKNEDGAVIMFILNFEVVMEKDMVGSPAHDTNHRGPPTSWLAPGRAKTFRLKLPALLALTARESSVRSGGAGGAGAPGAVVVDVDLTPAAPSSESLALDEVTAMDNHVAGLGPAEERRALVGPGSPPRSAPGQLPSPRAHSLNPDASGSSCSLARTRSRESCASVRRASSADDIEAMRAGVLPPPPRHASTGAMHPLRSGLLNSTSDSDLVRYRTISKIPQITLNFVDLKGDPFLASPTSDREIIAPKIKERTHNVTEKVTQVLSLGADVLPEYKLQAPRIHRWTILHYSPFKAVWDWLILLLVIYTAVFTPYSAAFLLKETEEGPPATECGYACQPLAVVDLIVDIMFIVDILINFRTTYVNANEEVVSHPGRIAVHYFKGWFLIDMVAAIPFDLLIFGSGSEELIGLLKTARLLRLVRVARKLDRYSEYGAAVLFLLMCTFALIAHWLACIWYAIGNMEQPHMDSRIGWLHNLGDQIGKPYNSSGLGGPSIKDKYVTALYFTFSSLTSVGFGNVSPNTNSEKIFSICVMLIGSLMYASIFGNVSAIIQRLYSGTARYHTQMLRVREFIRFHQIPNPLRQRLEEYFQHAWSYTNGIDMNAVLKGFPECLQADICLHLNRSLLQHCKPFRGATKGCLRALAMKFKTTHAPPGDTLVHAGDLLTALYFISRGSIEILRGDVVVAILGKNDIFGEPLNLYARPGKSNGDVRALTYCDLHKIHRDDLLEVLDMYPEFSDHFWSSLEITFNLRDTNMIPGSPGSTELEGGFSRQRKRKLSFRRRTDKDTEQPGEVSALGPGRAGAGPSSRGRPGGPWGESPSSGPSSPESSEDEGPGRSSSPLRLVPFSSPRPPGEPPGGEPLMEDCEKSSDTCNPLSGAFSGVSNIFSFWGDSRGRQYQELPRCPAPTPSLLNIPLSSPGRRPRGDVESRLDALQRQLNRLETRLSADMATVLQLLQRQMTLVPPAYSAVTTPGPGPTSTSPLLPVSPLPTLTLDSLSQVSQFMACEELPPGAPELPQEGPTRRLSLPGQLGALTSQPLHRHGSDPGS
row,SMILES,"hERG current change (%, negative = inhibition) at 10uM"
1,CC(C)(C)n1nnnc1C(c1cccs1)N1CCN(Cc2ccc3c(c2)OCO3)CC1 (stereo not shown),-19.4%
2,O=C(CN1C(=O)CSc2ncccc21)N1CCOCC1,-6.66%
3,O=C(O)CN1c2cccc3cccc(c23)S1(=O)=O,32.4%
4,O=c1[nH]c(NCCO)nc2c1C1(CCCCC1)Cc1ccccc1-2,7.03%
5,Fc1c(F)c(C(F)(F)F)c(F)c(F)c1N/N=C\c1cccs1,15.5%
6,O=C(Nc1ccnn1C1CCN(CC2CC=CCC2)CC1)c1ccccc1Cl (stereo not shown),-70.7%
7,COc1cc(O)sc1C=Nc1ccc(Cl)cc1,4.72%
8,COc1cnn(-c2ccc(Br)cc2)c(=O)c1SCc1ccccc1,-65.6%
9,COc1ccccc1C(=O)Nc1ccnn1C1CCN(Cc2ccn[nH]2)CC1,-36.1%
10,COc1ccc(OC)c(NC(=O)COC(=O)c2c3c(nc4ccccc24)CCCC3)c1,1.03%
11,COc1ccc(CNC(=O)CCCn2ncn3c(cc4occc43)c2=O)cc1,-22.4%
12,Cc1cccc(C(=O)NCCN2CCOCC2)c1[N+](=O)[O-],4.8%
13,C[N+]1(CC(=O)OCCCC2CCCCC2)CCCC1.[I-],-8.31%
14,O=C(NCC(=O)N1CCN(c2ccc(C(F)(F)F)cn2)CC1)c1ccc(Br)o1,-71.8%
15,CCc1ccc(NC(=O)NCCN2CCc3ccccc3C2)cc1,-54.7%
16,CC(NC(=O)/C=C/c1ccco1)c1nc2ccccc2n1Cc1cccc(Cl)c1 (stereo not shown),-67.2%
17,O=S(=O)(c1ccccc1)N1CCN(C(=S)Nc2ccc(F)cc2)CC1,-3.33%
18,CC(C)N1CCN(Cc2ccc(-c3ccccc3Cl)o2)CC1CCO (stereo not shown),-54.8%
19,CCOc1ccccc1C(=O)N1CCN(C(c2ccccc2)c2ccccc2)CC1,0.314%
20,O=C(Cc1ccccc1)N[C@@H](Cc1ccccc1)C(=O)O,7.29%
21,CCCc1ccc(OCc2ccc(C(=O)O)o2)c(OC)c1,8.51%
22,OC(CN1CCN(c2ccccc2F)CC1)c1ccc(F)cc1 (stereo not shown),-19.3%
23,O=C(CCc1nnc(C2CCCCC2)o1)N1CCCCC1CCn1cccn1 (stereo not shown),3.65%

row,SMILES,"hERG current change (%, negative = inhibition) at 10uM"
1,S=C(Nc1cccc(Cl)c1)NC1CC2CCCC(C1)N2C1CCCC1 (stereo not shown),19%
2,O=C(NCCCN1CCOCC1)c1sc2cc([N+](=O)[O-])ccc2c1Cl,-54%
3,CC(=O)c1ccc(N(CC(=O)NC2CCCC2)C(=O)c2csnn2)cc1,13.8%
4,CCOc1ccc2c(c1)nc(C)n2C,11.7%
5,CC(Oc1ccc(Br)cc1)C(=O)O/N=C(\N)c1ccncc1 (stereo not shown),5.16%
6,Cc1ccc(OCCNC(=O)CCNS(=O)(=O)c2ccc(Br)cc2)cc1,15.7%
7,Cc1c(OCC(=O)NCCCn2ccnc2)ccc2c3c(c(=O)oc12)CCC3,-26.7%
8,O=C(Nc1ccc(N2CCOCC2)nc1)c1ccc(C(F)(F)F)cc1,16.6%
9,O=C(c1ccccc1-c1nc(-c2ccccc2)no1)N1CCCC1,-4.86%
10,CCC(=O)Nc1cccc(NC(=O)CSc2nc3c(c(=O)n(C)c(=O)n3C)n2C)c1,18%
11,O=c1c2ccccc2nc(-c2ccco2)n1/N=C/c1ccco1,13.1%
12,O=C(NC(Cc1ccccc1)C(=O)O)/C(=C/c1ccc([N+](=O)[O-])cc1)NC(=O)c1ccco1 (stereo not shown),12.6%
13,CC[C@H]1OC(=O)[C@H](C)[C@@H](O[C@H]2C[C@@](C)(OC)[C@@H](O)[C@H](C)O2)[C@H](C)[C@@H](O[C@@H]2O[C@H](C)C[C@H](N(C)C)[C@H]2O)[C@](C)(O)C[C@@H](C)CN(C)[C@H](C)[C@@H](O)[C@]1(C)O,1.55%
14,O=C(c1cc(-c2ccc(Cl)cc2)n(-c2cc(Cl)ccc2Cl)n1)N1CCOCC1,-68.9%
15,Cc1ccc(N2CCN(CCc3nc4cc(NC(=O)c5ccco5)ccc4n3C)CC2)cc1,-70.7%
16,CCCCN1C[C@H](Cc2ccccc2)[C@@H](CC(=O)Nc2ccccc2)C1=O,-25.4%
17,c1ccc(Cc2nn3c(COc4ccccc4)nnc3s2)cc1,6.61%
18,O=[N+]([O-])c1ccc(NCc2ccccn2)nc1,-5.06%
19,CC(C)CNC(=O)CSc1n[nH]c(=O)n1CCc1ccccc1,22.1%
20,CCCOc1ccc(C(=O)N/N=C/c2ccc(-c3ccc(S(=O)(=O)Nc4ncccn4)cc3)o2)cc1,-7.38%
21,Cc1ccc(-n2c(=O)[nH]c3c(C(N)=O)nc(-c4ccc(C)o4)nc32)cc1,14.7%
22,CS(=O)(=O)c1ccc(Cl)c(NC(=O)COC(=O)c2cccc(S(=O)(=O)N3CCCC3)c2)c1,-51.5%
23,O=c1c(C=NCC2CCCO2)c(-c2ccccc2)[nH]n1-c1ccc([N+](=O)[O-])cc1 (stereo not shown),7.58%

row,SMILES,"hERG current change (%, negative = inhibition) at 10uM"
1,CNC(=O)CSCc1c(F)cccc1Cl,17.8%
2,COC(=O)c1[nH]c2ccc(C)cc2c1NC(=O)CN1CCN(c2ccccc2)CC1,-13.7%
3,Cc1cccc(NC(=O)NCCN2CCCCC2)c1,-25%
4,c1ccc(Cn2cc(CN3CCCO3)c(-c3ccc4c(c3)OCO4)n2)cc1,15.9%
5,Cc1cc(=O)oc2cc(OCC(=O)OCC(=O)Nc3ccccc3C(C)C)ccc12,3.47%
6,COc1ccc([N+](=O)[O-])cc1N(CC(O)CN(CC(C)C)CC(C)C)S(=O)(=O)c1ccccc1 (stereo not shown),-1.91%
7,Nn1c(Cc2ccccc2F)nnc1SCCOc1ccc(Cl)cc1,-14.1%
8,C/C(=N\NC(=O)CNC(=O)c1ccc(Br)cc1)c1ccco1,5.38%
9,Cc1cc(C)nc(SCC(=O)N/N=C/c2ccc3c(c2)OCO3)n1,8.05%
10,COc1cccc(C=Nc2ccc(N3CCOCC3)cc2)c1O,17.9%
11,N#CSc1ccc2oc(C3=NCCN3)cc2c1,0.521%
12,CCCC1(CCC)C(=O)NC(=NCc2ccccc2)NC1=O,12.7%
13,C=CCNc1cnn(-c2ccc(C)cc2)c(=O)c1Cl,-12.7%
14,Cc1cc(OC(C)C)nc(NCc2ccccc2)n1,-3.54%
15,Cl.OC(COc1ccccc1)CN1C2=NCCCN2c2ccccc21 (stereo not shown),-67%
16,CC(C)CC(=O)Nc1ccccc1-c1nnn(CC(=O)N2CCc3ccccc3C2)n1,-37.3%
17,CC(NC(=O)C1CCN(C(=O)[C@@H]2Cc3ccccc3CN2)CC1)c1ccccc1 (stereo partly shown),-25.7%
18,COc1cccc(CC2(CO)CCN(Cc3ccc4cccc(F)c4n3)CC2)c1,-64.4%
19,CCC(C)n1c(SCC(=O)/C(C#N)=C(\C)N)nc2ccccc2c1=O (stereo not shown),-15.3%
20,CN1C(=O)/C(=C/c2ccccc2OCc2cccc(F)c2)N(C)C1=S,6.02%
21,CCOc1ccc(S(=O)(=O)N2CCN(C(=O)c3ccc(-n4cncn4)c([N+](=O)[O-])c3)CC2)cc1,-71.5%
22,COc1ccc(OC)c(NC(=S)N2CCN(C/C=C/c3ccccc3)CC2)c1,-33%
23,O=C(c1ccc(Cl)c(S(=O)(=O)N2CCCCC2)c1)N1CCCC(C(F)(F)F)C1 (stereo not shown),-31.8%

row,SMILES,"hERG current change (%, negative = inhibition) at 10uM"
1,CNC1=C([N+](=O)[O-])CC([N+](=O)[O-])=C(N2CCNCC2)N1C,8.57%
2,Cc1sc(NC(=O)c2ccco2)c(C(c2ccc(F)cc2)N2CCN(C)CC2)c1C (stereo not shown),-68.1%
3,c1ccc(-n2cc(CN3CCCC3)c(-c3ccc4c(c3)OCO4)n2)cc1,-73%
4,CS(=O)(=O)CCC(C(=O)n1nnc2ccccc21)N1C(=O)c2ccccc2C1=O (stereo not shown),-3.22%
5,CC(=O)Nc1ccc(S(=O)(=O)NC(C)c2ccccc2)cc1 (stereo not shown),13.2%
6,CCc1ccc2c(c1)C(C)=CC(C)(C)N2,17%
7,O=C(c1ccc2nc(N3CCOCC3)sc2c1)N1CCCC1,-10.8%
8,CCc1nnc(NC(=O)CN2CCN(Cc3ccc(F)cc3)CC2)s1,-13.6%
9,CCCCCCCNC(=O)CN1C(=O)CSc2ccc(S(=O)(=O)N3CCOCC3)cc21,-17.7%
10,O=C(NC(=O)c1ccc(F)cc1)Nc1nc(-c2cccs2)cc(C(F)(F)F)n1,12.2%
11,Cc1cccc(N(CC(=O)N/N=C/c2ccc(OCC(=O)NCc3ccco3)cc2)S(C)(=O)=O)c1C,4.14%
12,Cc1nn(CCC#N)c(NC(=O)c2ccccc2)c1P(=O)(Nc1ccc(Br)cc1)N1CCOCC1 (stereo not shown),20.6%
13,Cc1ccc(N2CCOCC2)c2c1C(=O)c1ccccc1C2=O,-19.1%
14,CCOc1ccc(CN2CCN(C(=O)Cc3ccccc3)CC2)cc1.O=C(O)C(=O)O,-44.1%
15,C=CCN1C(=O)NC(=O)/C(=C/c2ccc(OC)c(COc3ccc(NC(C)=O)cc3)c2)C1=O,8.75%
16,CC(C)(C)c1ccc(OCC(=O)N(Cc2cccs2)C2CCS(=O)(=O)C2)cc1 (stereo not shown),-54.2%
17,CCOc1cc(C2NC(=O)NC(C)=C2C(C)=O)cc(Cl)c1OCC(=O)O (stereo not shown),5.35%
18,Fc1cccc(CNc2ncnc3ccc(-c4ccc5c(c4)OCO5)cc23)c1,-31%
19,O=C(c1ccc(-n2cncn2)c([N+](=O)[O-])c1)N1CCN(S(=O)(=O)c2ccc(Br)cc2)CC1,-67.5%
20,O=C(COC(=O)CNC(=O)c1ccc(Br)o1)Nc1ccccc1OC(F)F,-51.6%
21,COc1cccc(NC(=S)N(Cc2ccc(Cl)cc2)Cc2ccc(C(=O)O)cc2)c1,25.6%
22,Cc1ccnc(NC(=O)C2CCN(S(=O)(=O)c3ccc(Cl)c(C(F)(F)F)c3)CC2)c1,-14.2%
